Compound activity (PubChem BioAssay)
DT40 TDP1 CPT – qHTS for Inhibitors of human tyrosyl-DNA phosphodiesterase 1 (TDP1): qHTS in cells in presence of CPT; chicken DT40 Tdp1-/-;hTDP1 cells + 20 nM CPT, ATP luminescence, 48 h; Potency, µM (top dose mostly 46.2 µM), inactives show at the highest dose activity change, negative = growth inhibition, actives largely listed as inhibitors; 12% of 420,000 active; AID 686979, 2013; further: on the % scale 0 is the no-effect control and ±100 the full control effect; nearly all actives have a fitted effect of over 55% in size
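Cell growth measured by CellTiter-Glo luminescence after a minimum 48 h, 37 C compound exposure with 20 nM CPT in Tdp1-knockout DT40 cells stably expressing hTDP1, seeded 400/well; qHTS titration format.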
HT1080-NT tox – qHTS for induction of synthetic lethality in tumor cells producing 2HG: qHTS for the HT-1080-NT fibrosarcoma cell line; HT-1080-NT fibrosarcoma viability, CellTiter-Glo ATP luminescence, 48 h; 1.6% of 360,000 active; AID 686970, 2013; Potency, µM (highest dose often 46.1 µM), for the others: at the highest dose activity, negative = less viability, most hits filed as cytotoxic;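 further: NT is the 2HG producing partner of a matched IDH1 knockdown line; 0% = DMSO-treated cells and -100% = media-only wells without cells; nearly all actives have a fitted effect of over 55% in size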
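Fibrosarcoma NT cells, 750 per well in 5% FBS RPMI, were exposed to compound for 48 hours. Viability: CellTiter-Glo luminescence.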
HT1080 IDH1KD tx – qHTS for induction of synthetic lethality in tumor cells producing 2HG: qHTS for the HT-1080-IDH1KD cell line | 2% of 360,000 active | HT-1080 IDH1 knockdown viability, ATP luminescence, 48 h | Potency, µM (doses to about 46.1 µM), without a hit: at the highest dose activity, negative = toxicity, most hits filed as cytotoxic;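 further: 0% = DMSO wells and -100% = cell-free medium wells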
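In this qHTS, HT-1080 cells depleted of IDH1 are exposed for 48 h at 37 °C to compound titrations. Toxicity is scored from CellTiter-Glo luminescence, with DMSO as full viability and medium alone as none.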
HepG2 viability – qHTS for Inhibitors of TGF-b: Cytotox Counterscreen; HepG2 CAGA-GFP viability, ATP luminescence, 18 h; Potency, µM (top dose mostly 46.1 µM), inactives show top-dose activity change, negative = cytotoxicity, actives largely listed as cytotoxic; 0.76% of 410,000 active; AID 588856, 2011
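HepG2 CAGA-GFP cells (1000/well, DMEM with 1% FBS) received compound, then TGF-beta at 500 pg/mL final, and were incubated 18 hours at 37 degrees C. Viability was read by CellTiter-Glo luminescence. Media-only wells were set as complete cell-killing and DMSO as no toxicity.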
TDP1 cell noCPT – qHTS for Inhibitors of human tyrosyl-DNA phosphodiesterase 1 (TDP1): qHTS in cells in absence of CPT; Potency, µM (doses to about 46.2 µM), for the others: at the highest dose activity change, negative = growth inhibition, hits mostly inhibitors; DT40 Tdp1-/- hTDP1 cells, no CPT, ATP luminescence, 48 h; AID 686978, 2013; 15% of 420,000 active; further: on the % scale 0 is the no-effect control and ±100 the full control effect; nearly all actives have a fitted effect of over 55% in size
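Seeded 400 DT40-hTDP1 cells/well (vehicle DMSO, no 20 nM CPT); pinned compounds; ≥48 hr at 37 °C; CellTiter-Glo luminescence as viability measure.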
TGFb inhibitor – qHTS for Inhibitors of TGF-b; HepG2 CAGA-GFP TGF-b/SMAD3 reporter, GFP fluorescence, 18 h; TGF-beta stimulated, 500 pg/mL final; Potency, µM (doses to about 46.1 µM), for the others: at the top dose activity, negative = inhibition, actives largely listed as inhibitors; 1.2% of 410,000 active; further: on the % scale 0 is the no-effect control and ±100 the full control effect; nearly all actives have a fitted effect of over 65% in size
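HEPG2 CAGA-GFP, 1000 cells/well; 2 h settle, 37 C; cpd via pin tool; TGF-b 500 pg/mL final; 18 h, 37 C; GFP imaging ex488/em500-530; %Activity normalised to -TGF-b and +DMSO controls; CRC fit, curve class.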
Numbers without * were called inactive; ? = inconclusive; . = not tested or not shown; ! = repeats disagree; [ ] = another dose, or the depositor's remark. Only some compounds are listed: those with a hit (about 17% of all), similar ones and a draw of the others. The call rests on the fitted dose curve; in most records, active means well fitted curve in the direction sought with a large enough effect; inconclusive means small, poorly fitted or top-dose-only effect, or another doubt; inactive means no such curve, though single readings can be large; an effect the other way counts as inactive or inconclusive. Potency means the concentration at half of the fitted maximal effect.

SMILES | DT40 TDP1 CPT | HT1080-NT tox | HT1080 IDH1KD tx | HepG2 viability | TDP1 cell noCPT | TGFb inhibitor
O=C(Nn1c(C2CCCCC2)nc2ccccc2c1=O)c1ccc([N+](=O)[O-])cc1 | 8.1% | ? | -10.0% | -26.8% | -27.8% | ?
Cc1ccc(-c2csc(NC(=O)CSc3nc(C)cc(=O)[nH]3)n2)cc1 | 18.4µM* | 1.8%[9.24 µM] | 9.2% | -31.6% | 18.4µM* | -4.2%
CCOc1ccc(/C=N/NC(=O)c2c(C)n(C)c3ccc(OC)cc23)cc1 | 5.17µM* | ? | ? | 26.5% | 5.8µM* | ?
COc1c(F)c(F)c(C(=O)Nc2ccc3oc(-c4ccncc4)nc3c2)c(F)c1F | -9.5% | 21.0% | 17.4% | 18.5% | -18.1% | 5.5%
CCC1CN(C(=O)N2CCC(C(=O)NCc3cccc(C)c3)CC2)c2ccccc2O1 (centres undefined) | 16.4µM* | . | . | -2.4% | 20.6µM* | -11.0%
Cc1ccc(-c2cc(C(=O)n3cnc4ccccc43)c3ccccc3n2)cc1C | ? | ? | -28.7% | -52.5% | ? | 5.0%
Cc1nc(N2CCCC2)ncc1C(=O)NCc1ccc(Cl)cc1 | -7.2% | . | . | -13.2% | ? | ?
CCOC(=O)c1c(NC(NC(=O)C(C)C)C(Cl)(Cl)Cl)sc2c1CCC2 (centres undefined) | 14.6µM* | -9.9% | -17.8% | 2.1% | 16.4µM* | ?
Cc1[nH]c(=O)c(C#N)cc1-c1ccc2nccn2c1 | -7.9% | . | . | . | -1.9% | .
COc1ccc(CN2CCNC(=O)C2CC(=O)NCCC2=CCCCC2)cc1OC (centres undefined) | 4.2% | 0.7% | -2.2% | -5.4% | -14.4% | -2.0%
CCOc1ccc(OCCSc2nc3ccccc3[nH]2)cc1 | 16.4µM* | ? | -18.4% | 3.3% | 20.6µM* | ?
Cc1ccc(NC(=O)CSc2nnc3c(n2)[nH]c2ccccc23)cc1 | 3.4% | 2.3% | 2.6% | 5.0% | 8.4% | -6.0%
Cc1c(C(=O)NCC2(c3ccccc3)CCOCC2)cnn1-c1nccc(-c2ccco2)n1 | ? | . | . | . | -23.0% | .
CCOc1ccc(-c2cccc(NC(=O)c3ccco3)c2)nn1 | ? | 7.2% | 6.9% | 0.0% | 20.6µM* | -14.8%
CCc1cccc(NC(=O)CCN2C(=O)c3ccccc3Sc3ncccc32)c1 | ? | . | . | -30.0% | ? | -23.3%
OC(C1=C/C(=C\c2ccncc2)c2ccccc21)c1ccncc1 (centres undefined) | 11.2µM* | . | . | -37.2% | 11.2µM* | ?
O=c1[nH]nc(Br)c(=O)n1C(c1ccccc1)c1ccccc1 | 20.6µM* | -6.3% | -9.7% | -6.2% | ? | -22.0%
O=S(=O)(NC1c2cccc3cccc(c23)C1Sc1ncccn1)c1ccccc1 (centres undefined) | ? | -23.0% | -26.1% | -12.6% | 20.6µM* | ?
CC(=O)OC(C(=O)Nc1nccs1)c1ccccc1 (centres undefined) | ? | -6.5% | 9.9% | -1.2% | 1.2% | 1.0%
CCOC(=O)c1nn(-c2ccccc2)c2nnc(Cc3ccccc3)c(=O)n12 | 6.4% | -5.2% | -2.7% | 24.5% | -1.5% | 17.8%
Cc1cc2cc(C)c3nnc(SCC(=O)N4CCN(C(=O)c5ccco5)CC4)n3c2cc1C | ? | -13.0% | ? | -22.9% | 11.6µM* | -23.4%
O=C(OCC(=O)N1CCCc2ccccc21)c1ccccc1OC(F)F | -19.8% | 1.1% | -3.3% | -0.7% | -18.1% | 20.1%
CC1CCCCC1NS(=O)(=O)c1ccc(S(=O)(=O)NCc2ccncc2)cc1 (centres undefined) | 6.51µM* | -0.4% | ? | 2.7% | 7.31µM* | -4.7%
CC(C)CC(=O)NC(NC(=S)Nc1cccc2cccnc12)C(Cl)(Cl)Cl (centres undefined) | 8.2µM* | ? | ? | -14.1% | 8.2µM* | ?
CCC(=O)N1CCN(c2ccnc3cc(Cl)ccc23)CC1 | ? | -7.9% | 2.2% | -8.6% | ? | -2.6%
SMILES | DT40 TDP1 CPT | HT1080-NT tox | HT1080 IDH1KD tx | HepG2 viability | TDP1 cell noCPT | TGFb inhibitor
O=C(CSc1cnc2ccccc2n1)c1ccc(F)cc1 | -28.5% | -0.8% | -1.2% | -22.2% | 7.7% | -9.9%
COc1cccc(N2CC(C(=O)Nc3c(C(N)=O)oc4ccccc34)CC2=O)c1 (centres undefined) | -7.2% | 13.3% | 16.1% | -26.5% | ? | 0.0%
O=C(NCCc1nnc2n1CCN(Cc1c(F)cccc1F)CC2)c1ccco1 | -2.8% | . | . | . | -11.1% | .
CCOC(=O)C1(C)CCCN1C(=O)c1sccc1C (centres undefined) | 1.0% | 16.4% | 15.4% | -4.4% | -14.3% | -0.5%
O=C(Nc1cccc2cccnc12)C1CCCC1 | 2.4% | 8.6% | 12.1% | -1.1% | 6.2% | 16.1%
COc1cccc(NC(=O)C2CCN(S(=O)(=O)c3c(C)noc3C)CC2)c1 | 12.9% | . | . | 0.2% | -14.4% | 3.4%
CC(=O)c1ccc(Nc2ccc(-c3ccccc3F)nn2)cc1 | 8.0% | -1.7% | -12.9% | -20.6% | ? | ?
Cc1cccc(C)c1NC(=O)COC(=O)c1ccc([N+](=O)[O-])o1 | -4.0% | 13.8% | 18.1% | -26.6% | -17.4% | -4.4%
NC(=O)C1CCN(CC(=O)N2N=CCC2c2ccccc2)CC1 (centres undefined) | 15.2% | 11.9% | 5.7% | 4.6% | -14.9% | 4.3%
O=C(c1ccc(=O)n(Cc2ccccc2)n1)N1CCN(C/C=C/c2ccccc2)CC1 | 18.4µM* | -3.1% | -15.3% | -53.0% | ? | ?
Cc1nc2ccc(Cl)cc2c(-c2ccccc2)c1C(=O)N(C)C | -18.6% | -0.2% | 10.5% | -1.8% | 13.3% | -4.6%
O=C(NCCN1C(=O)S/C(=C\c2cccc(Cl)c2Cl)C1=O)C1=COCCO1 | 1.46µM* | ? | ? | -21.1% | 2.59µM* | 4.8%
CCC1CCc2nc3sc(C(=O)Nc4ccc(C)cc4C)c(N)c3cc2C1 (centres undefined) | ? | . | . | -9.1% | 23.1µM* | ?
